# Results as given in PubChem BioAssay.
# Where “and” joins values, the source holds several entries; their conditions need not be identical. Equal entries are not always repeated. Results filed as inconclusive are left out. For some assays here: Potency and affinity values are given separately. More than one record can exist for a structure, and the calls need not agree. Calls of active or inactive are those of the source. Unless noted, the rule behind the calls is not given here.
# How the values were obtained:
# [1] = liver-stage malaria parasite growth inhibition, primary screen, cell-based, HepG2, luciferase luminescence, HepG2 viability (AID 624349; in the data active = parasite load remaining mostly below about 12%, no sharp cut-off; inactive = mostly above about 10%;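 note: 100% = mean of DMSO negative control wells on the same plate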); details: P. berghei liver stage in HepG2, luciferase luminescence, concentration not given here; parasite load remaining: stronger effect = lower value; viability: measured here: HepG2 viability without parasites
# [2] = differential killing of epithelial or mesenchymal cells, primary screen, imaging, PC-3E GFP, TEM4-18 mCherry, co-culture (AID 1345086;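 active = compounds killing one labelled cell type while sparing the other, by normalised counts and ratio limits, not self-fluorescent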;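 for all read-outs here: cells exposed to compound for 72 h before imaging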;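 for red/green cell ratio (normalised): normalised mesenchymal count divided by normalised epithelial count so high means epithelial killing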); details: imaging cell counts, at 1 µM; for red/green cell ratio (normalised): actives lie on both sides
# [3] = sensitizers of A549 cells to miR-34 induction, primary screen, imaging, A549 dox-inducible miR-34, nuclei and caspase counts (AID 1347080;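 active = compounds whose cell count with miR-34 switched on is under 0.7 times the count with it off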); details: A549 miR-34 inducible, Hoechst nuclei count, 48 h
# [4] = circadian clock period modulators, cell-based, LOPAC library, luminescence reporter (AID 2774); details: circadian reporter cells, at 7 µM, actives lie on both sides;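 note: values are relative to mean of DMSO wells on each plate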
# [5] = system: Hepatitis C virus NS3 helicase; test: HCV NS3 helicase inhibitors, primary screen, biochemical, fluorescence polarization, LOPAC1280 library (AID 687035; in the data active = inhibition above about 37%); details: Purified HCV NS3 helicase, Cy5-dT15 ssDNA binding fluorescence polarization; stronger effect = higher value; concentration not given here
# [6] = Cy5 fluorescence quenching or enhancement artefacts, artefact control for HCV NS3 helicase inhibitor project, biochemical, LOPAC1280 (AID 687037); details: Cy5-DNA-NS3h complex fluorescence interference counterscreen
# [7] = system: Aerobactin synthetase IucA (Klebsiella pneumoniae); test: IucA aerobactin synthetase inhibitors, biochemical, Tocris library, absorbance (AID 1345561); details: purified IucA enzyme assay, absorbance (OD) read-out; stronger effect = lower value;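 tested at 8 µM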;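 note: 100% = enzyme without compound and 0% = no enzyme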
# [8] = system: Aerobactin synthetase IucA (Klebsiella pneumoniae, hypervirulent); test: IucA enzyme inhibition, biochemical, LOPAC library, absorbance readout (AID 1346212); details: IucA enzyme assay, absorbance (OD) readout; stronger effect = lower value;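 tested at 8 µM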;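 note: 100% = no compound wells and 0% = no enzyme wells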
# [9] = growth inhibition of DIPG glioma cells, dose response, cell-based, JHH-DIPG-1, MIPE4.0, CellTiter-Glo, qHTS (AID 1347062; cut-off not given, nearly all actives have AC50 up to about 27 µM); details: JHH-DIPG-1 viability, CellTiter-Glo ATP luminescence
# [10] = growth inhibition of DIPG glioma cells, dose response, cell-based, SU-DIPG-IV, MIPE4.0, CellTiter-Glo, qHTS (AID 1347063; cut-off not given, nearly all actives have AC50 up to about 30 µM;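 note: compound exposure lasted 48 hours before the viability readout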); details: SU-DIPG-IV viability, CellTiter-Glo ATP luminescence
# [11] = SU-DIPG-VI glioma cell viability, MIPE4.0 library, CellTiter-Glo luminescence, qHTS (AID 1347066; cut-off not given, nearly all actives have AC50 up to about 30 µM;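 note: cells exposed to compound for 48 hours before readout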); details: CellTiter-Glo ATP luminescence
# [12] = phospholipid biosynthesis inhibitors in animal cells, primary screen, cell-based, LOPAC library, screen 4 (AID 1347384); details: phospholipid biosynthesis inhibition screen, at 10 µM
# [13] = viability rescue of complex I mutant cybrids, primary screen, cell-based, galactose medium, ATP luminescence (AID 1645843;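 active = z-score of at least 1.8 in each of two replicates, scored against plate mean and spread of sample wells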;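 note: positive z means more ATP and so rescue of galactose-driven cybrid death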); details: complex I mutant cybrid cells, 72 h, stronger effect = higher value
# [14] = growth inhibition of DIPG glioma cells, dose response, cell-based, SU-DIPG-XVII, MIPE5.0, CellTiter-Glo, qHTS (AID 1347060; cut-off not given, nearly all actives have AC50 up to about 26 µM); details: SU-DIPG-XVII viability, CellTiter-Glo ATP luminescence
# [15] = growth inhibition of DIPG glioma cells, dose response, cell-based, SU-DIPG-XIII, MIPE5.0, CellTiter-Glo, qHTS (AID 1347064; cut-off not given, nearly all actives have AC50 up to about 23 µM); details: SU-DIPG-XIII viability, CellTiter-Glo ATP luminescence
# [16] = viability loss in pontine glioma line – cell-based, SU-DIPG-XXV, MIPE5.0, CellTiter-Glo, qHTS, dose response (AID 1347065; cut-off not given, nearly all actives have AC50 up to about 26 µM;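 note: cells exposed to compound for 48 hours before ATP readout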); details: CellTiter-Glo ATP luminescence
# [17] = JHH-DIPG-1 glioma cell viability, MIPE5.0 library, CellTiter-Glo luminescence, qHTS (AID 1347067; cut-off not given, nearly all actives have AC50 up to about 26 µM;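 note: cells exposed to compound for 48 hours before readout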); details: JHH-DIPG-1 glioma viability, CellTiter-Glo ATP luminescence
# [18] = SU-DIPG-XXV glioma cell viability, MIPE5.0 library, qHTS (AID 1347068; cut-off not given, nearly all actives have IC50 up to about 30 µM)
# [19] = inhibitors of Cryptococcus chitosan production, flow cytometry, Cibacron Brilliant Red staining (AID 1347148); details: Cryptococcus neoformans chitosan, stronger effect = lower value; at 10 µM unless noted;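 note: compound exposure lasted three days at 37 degrees C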
# [20] = hESC survival regulators, cell-based (AID 493140); details: human embryonic stem cell survival screen; stronger effect = higher value;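 note: cells exposed to compounds for four days before counting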
# [21] = growth inhibition of DIPG glioma cells, dose response, cell-based, SU-DIPG-XIII, MIPE4.0, CellTiter-Glo, qHTS (AID 1347061; cut-off not given, nearly all actives have AC50 up to about 37 µM;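 note: cells exposed to compound for 48 hours before readout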); details: SU-DIPG-XIII viability, CellTiter-Glo ATP luminescence
# [22] = polyglutamine-triggered caspase-3 activation inhibitors, cell-based (AID 1583); details: polyglutamine-induced caspase-3 activation, cell assay; stronger effect = higher value;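 tested at 10 µM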
# [23] = suppressors of polyQ aggregation in yeast, 75Q-TubU reporter (AID 1593); details: Yeast 75Q polyglutamine aggregation reporter
# [24] = rescue of polyQ-huntingtin neuronal dysfunction in worms, whole organism, C. elegans mechanosensory neurons, N-terminal huntingtin (AID 1599); details: touch response, stronger effect = higher value
# [25] = inhibitors of mitochondrial cytochrome c release, biochemical, purified mitochondria (AID 1603); details: stronger effect = lower value;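 note: mouse liver mitochondria challenged with calcium chloride; signal normalized to the plate average as 100%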
# [26] = inhibitors of polyQ protein aggregation (AID 1604); details: polyglutamine-induced protein aggregation inhibition assay; stronger effect = higher value; tested at 2.5 µM
# [27] = enhancers of glutamate uptake in motor neurons, MN-1 cell line (AID 1612); details: MN-1 motor neuron cells, stronger effect = higher value;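 note: tested at 1 µM final; 0% = mean of DMSO vehicle wells on each plate; positive means more glutamate uptake than control and negative means less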
# [28] = suppressors of polyglutamine aggregation in yeast, 75Q-TubH (AID 1616); details: S. cerevisiae 75Q-TubH polyglutamine aggregation suppression; stronger effect = higher value
# [29] = reducers of polyQ inclusions in PC12 cells, cell-based, NGF-treated PC12, GFPQ80 (AID 1614); details: PC12 NGF-treated GFP-polyQ80 inclusion reduction;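 note: lower means fewer inclusions and 0 means no inclusions at all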
# [30] = measured here: epithelial PC-3E GFP cell survival
# [31] = measured here: mesenchymal TEM4-18 mCherry cell survival
# [32] = measured here: relative caspase fold change +Dox/-Dox
# [33] = measured here: total cells with miR-34 induction, stronger effect = lower value
# [34] = measured here: total cells without miR-34 induction
# [35] = stronger effect = lower value, cell number ratio, induced over uninduced
compound,measurement,setting,value
C#C[C@@H]1CC2C3CCC4=C[C@@H](OC(C)=O)CCC4C3CC[C@]2(C)[C@H]1OC(C)=O (some centres undefined),parasite load remaining,[1],19.4% (inactive)
same,viability,[1],101%
same,red/green cell ratio (normalised),[2],0.9 (inactive)
same,normalised cell number,[2]; [30],1.25
same,normalised cell number,[2]; [31],1.12
same,fold change,[3]; stronger effect = lower value,0.854 (inactive)
same,fold change,[3]; [32],3.71
same,cell count,[3]; [33],11300
same,cell count,[3]; [34],13200
CC1=NN=C(c2ccc(N)cc2)c2cc3c(cc2C1)OCO3,period change,[4],0.095 h (inactive)
same,inhibition,[5],3% (inactive)
same,fluorescence ratio (interference),[6],1 (inactive)
same,remaining activity,[7],114% (inactive)
same,remaining activity,[8],78.1% (inactive)
same,outcome,[9],inactive
same,outcome,[10],inactive
same,outcome,[11],inactive
same,fold change,[3]; stronger effect = lower value,1.05 (inactive) and 1 (inactive)
same,fold change,[3]; [32],0.665 and 1.11
same,cell count,[3]; [33],10000 and 7840
same,cell count,[3]; [34],9520 and 7820
same,outcome,[12],inactive
same,z-score,[13],0.825 (inactive) and 4.29 (active)
c1ccc2sc(C3(N4CCCCC4)CCCCC3)cc2c1,period change,[4],-0.2 h (inactive)
same,inhibition,[5],-3% (inactive)
same,fluorescence ratio (interference),[6],1 (inactive)
same,remaining activity,[7],107% (inactive)
same,remaining activity,[8],110% (inactive)
same,fold change,[3]; stronger effect = lower value,0.986 (inactive)
same,fold change,[3]; [35],0.965 (inactive)
same,fold change,[3]; [32],1.78 and 0.772
same,cell count,[3]; [33],8350 and 7790
same,cell count,[3]; [34],8470 and 8070
same,outcome,[12],inactive
same,z-score,[13],-1.48 (inactive) and -1.21 (inactive)
COC(=O)[C@@H](N)CCCN=C(N)N[N+](=O)[O-],period change,[4],-0.07 h (inactive)
same,inhibition,[5],-2% (inactive)
same,fluorescence ratio (interference),[6],1 (inactive)
same,remaining activity,[7],81.5% (inactive)
same,remaining activity,[8],117% (inactive)
same,outcome,[14],inactive
same,outcome,[9],inactive
same,outcome,[15],inactive
same,outcome,[16],inactive
same,outcome,[11],inactive
same,outcome,[17],inactive
same,outcome,[18],inactive
same,fold change,[3]; stronger effect = lower value,1.06 (inactive) and 1.11 (inactive) and 0.952 (inactive)
same,fold change,[3]; [32],1.8 and 0.812 and 0.955
same,cell count,[3]; [33],11200 and 5930 and 8740
same,cell count,[3]; [34],10600 and 5320 and 9180
same,fold fluorescence,[19],4.22 [at 214.4 µM] (inactive)
same,outcome,[12],inactive
same,z-score,[13],0.23 (inactive) and 0.29 (inactive)
C/C(O)=C(\C#N)C(=O)Nc1cc(Br)ccc1Br,period change,[4],0.265 h (inactive)
same,survival,[20],124 (inactive)
same,inhibition,[5],1% (inactive)
same,fluorescence ratio (interference),[6],1 (inactive)
same,remaining activity,[7],116% (inactive)
same,remaining activity,[8],112% (inactive)
same,outcome,[21],inactive
same,outcome,[9],inactive
same,outcome,[15],inactive
same,outcome,[16],inactive
same,outcome,[17],inactive
same,outcome,[18],inactive
same,fold change,[3]; stronger effect = lower value,1.11 (inactive) and 0.867 (inactive)
same,fold change,[3]; [32],0.986 and 2.29
same,cell count,[3]; [33],5190 and 8220
same,cell count,[3]; [34],4660 and 9480
same,fold fluorescence,[19],3.51 [at 138.9 µM] (inactive)
same,z-score,[13],2.97 (active)
C[C@]12CCC(=O)C=C1CCC1C2CC[C@@]2(C)C1CC[C@@H]2O (some centres undefined),inhibition,[22],-4.21%
same,score,[23],-1.11
same,rescue above control,[24],4.25
same,cytochrome c release ratio,[25],1.03
same,inhibition of aggregation,[26],-1.96%
same,glutamate uptake change,[27],18.8%
same,aggregation suppression score,[28],-0.43
same,parasite load remaining,[1],68.4% (inactive)
same,viability,[1],110%
same,red/green cell ratio (normalised),[2],1.12 (inactive)
same,normalised cell number,[2]; [30],0.76
same,normalised cell number,[2]; [31],0.85
same,fold change,[3]; stronger effect = lower value,0.943 (inactive)
same,fold change,[3]; [32],2.07
same,cell count,[3]; [33],10700
same,cell count,[3]; [34],11300
CC(N)Cc1c[nH]c2ccc(O)cc12 (centres undefined),period change,[4],-0.08 h (inactive)
same,inhibition,[5],-7% (inactive)
same,fluorescence ratio (interference),[6],0.9 (inactive)
same,remaining activity,[7],105% (inactive)
same,remaining activity,[8],122% (inactive)
same,fold change,[3]; stronger effect = lower value,1.02 (inactive) and 0.98 (inactive)
same,fold change,[3]; [32],1.63 and 0.84
same,cell count,[3]; [33],11100 and 9190
same,cell count,[3]; [34],10900 and 9370
same,outcome,[12],inactive
same,z-score,[13],0.365 (inactive) and 0.08 (inactive)
O=C(N[C@H]1CN2CCC1CC2)c1ccc(Cl)cc1,inhibition,[5],-1% (inactive)
same,fluorescence ratio (interference),[6],1 (inactive)
same,remaining activity,[7],93.4% (inactive)
same,remaining activity,[8],109% (inactive)
same,outcome,[14],inactive
same,outcome,[9],inactive
same,outcome,[10],inactive
same,outcome,[15],inactive
same,outcome,[16],inactive
same,outcome,[17],inactive
same,outcome,[18],inactive
same,fold change,[3]; stronger effect = lower value,1.07 (inactive)
same,fold change,[3]; [35],0.932 (inactive)
same,fold change,[3]; [32],1.52 and 1.27
same,cell count,[3]; [33],10700 and 8830
same,cell count,[3]; [34],10000 and 9480
same,outcome,[12],inactive
same,z-score,[13],0.385 (inactive) and 0.125 (inactive)
NCCc1c[nH]c2ccc(C(N)=O)cc12,period change,[4],-0.055 h (inactive)
same,inhibition,[5],-3% (inactive)
same,fluorescence ratio (interference),[6],1 (inactive)
same,remaining activity,[7],111% (inactive)
same,remaining activity,[8],90% (inactive)
same,fold change,[3]; stronger effect = lower value,0.977 (inactive) and 0.883 (inactive)
same,fold change,[3]; [32],1.26 and 0.923
same,cell count,[3]; [33],10000 and 7810
same,cell count,[3]; [34],10300 and 8850
same,outcome,[12],inactive
same,z-score,[13],0.31 (inactive) and 0.705 (inactive)
C[N+](C)(C)CC#CCN1CCCC1=O,inhibition,[22],23.8%
same,score,[23],1.29
same,rescue above control,[24],8.8
same,cytochrome c release ratio,[25],1.02
same,inhibition of aggregation,[26],53.5%
same,glutamate uptake change,[27],7.8%
same,inclusion score,[29],2
same,aggregation suppression score,[28],1.08
same,period change,[4],-0.1 h (inactive)
same,inhibition,[5],-1% (inactive)
same,fluorescence ratio (interference),[6],1 (inactive)
same,remaining activity,[7],124% (inactive)
same,remaining activity,[8],112% (inactive)
same,fold change,[3]; stronger effect = lower value,1.08 (inactive) and 0.881 (inactive)
same,fold change,[3]; [32],1.78 and 1.33
same,cell count,[3]; [33],9690 and 9120
same,cell count,[3]; [34],8970 and 10300
same,outcome,[12],inactive
same,z-score,[13],0.5 (inactive) and 0.575 (inactive)
O=C1CN=C(c2ccccc2Cl)c2cc([N+](=O)[O-])ccc2N1,inhibition,[22],12.9%
same,score,[23],0.89
same,rescue above control,[24],-2.29
same,cytochrome c release ratio,[25],0.98
same,inhibition of aggregation,[26],52.4%
same,glutamate uptake change,[27],-25.1%
same,inclusion score,[29],2
same,aggregation suppression score,[28],0.77
same,parasite load remaining,[1],52.7% (inactive)
same,viability,[1],99.8%
same,red/green cell ratio (normalised),[2],1.15 (inactive)
same,normalised cell number,[2]; [30],0.93
same,normalised cell number,[2]; [31],1.07
same,fold change,[3]; stronger effect = lower value,0.845 (inactive)
same,fold change,[3]; [32],3.3
same,cell count,[3]; [33],10900
same,cell count,[3]; [34],12900
